# This is one part of the list. A call without a number means that no potency is given here. Records with an inconclusive call do not appear. Active and inactive are the calls of the source. Calls follow the shape of the dose curve; as a rule, active = well fitted cell-killing curve with a large enough effect; inconclusive = small, poorly fitted or top-dose-only effect, or effect the other way, or another doubt; inactive = no such curve, though single readings can be large or run the other way.
# Test: qHTS screen for small molecules that inhibit ELG1-dependent DNA repair: Hit Confirmation with 5FU Viability (AID 624250)
# Conditions: cell viability with 5-FU; series mostly up to 46.1 µM
# Excerpt: Cancer cells divide rapidly compared to normal cells in the body. During cell division, cancer cells need to duplicate their genome by DNA replication. The failure of genome duplication leads to cancer cells' death. Therefore, inhibitors of DNA replication could specifically kill cancer cells. Based on this concept, many chemotherapeutic agents were developed and have been used to treat cancer patients. However, there are a limited number of agents available in the clinical setting, and some of those that do exist have low efficacy and severe side effects. Therefore, if we can find the compounds that effectively block DNA replication either by directly damaging DNA or by inhibiting other cellular mechanisms, the options for cancer treatment will be broadened. With this in mind, we developed a quantitative high-throughput ELG1-luciferase reporter gene assay. Small molecules that specifically block ELG1 function in response to DNA damage can be identified by monitoring the suppression of luciferase activity. Since ELG1 defines a pathway for repairing DNA damage, agents blocking ELG1 function can be used to sensitize cancer cells to chemotherapeutic agents whose mechanism of action involves the induction of DNA damage.
# NIH Molecular Libraries Probe Production Network [MLPCN]
# NIH Chemical Genomics Center [NCGC]
# Assay Provider: Kyungjae Myung, NHGRI, NIH
# ELG1-luc HEK293T cells will be seeded in 1536-well plates at a density of 2,000 cells/well. Approximately 5 hours after plating, compounds will be added to the plate by pin tool transfer and 5-fluorouridine will be added by FRD dispenser (final concentration of 5-fluorouridine =10 µM). 16 hours following the addition of the compounds, cell viability will be measured using Cell Titer Glo.
# Potency is read from the fitted curve at half-maximal effect.
row,SMILES,Potency
1,Clc1ccc2nc(-c3ccccc3)nc(C(Cl)Cl)c2c1,inactive
2,NC(=O)c1sc2nc3c(c(-c4ccccc4)c2c1N)CCC3,inactive
3,Cc1nnc(N/N=C/c2ccccn2)[nH]c1=O,inactive
4,CC(C)(CNC(=O)c1ccc(Cl)c(S(=O)(=O)N2CCc3ccccc3C2)c1)N1CCOCC1,inactive
5,COc1cc(N)c(Cl)cc1C(=O)OCC(=O)c1ccc2c(c1)NC(=O)CO2,inactive
6,COc1ccc(Nc2cc(=O)oc3ccccc23)cc1,inactive
7,COc1ccccc1C(=O)Nc1ccc(C)c(S(=O)(=O)N2CCCCC2)c1,inactive
8,CC(=O)c1c(C)n(-c2ccc(C)cc2)c2ccc(O)cc12,inactive
9,COc1ccc(S(=O)(=O)Nc2ccc3oc(C)c(C(C)=O)c3c2)cc1,inactive
10,OCCCNc1nccc(-c2cc(Nc3cccc(Cl)c3)ncn2)n1,inactive
11,CCc1ccc(N(CC)c2ncnc3nc[nH]c23)cc1,inactive
12,COc1ccc(NS(=O)(=O)c2ccc(Oc3c(C#N)cccc3C#N)cc2)cc1,inactive
13,COc1ccc(CNc2ncnc3ccccc23)cc1,inactive
14,CC(=O)[O][Sn]([c]1ccccc1)([c]1ccccc1)[c]1ccccc1,2.81 µM (active)
15,O=C(C1CCCN(S(=O)(=O)c2ccccc2)C1)N1CCN(c2ccc(F)cc2)CC1 (stereo unspecified),inactive
16,C[C@@H]1C[C@H]2CC[C@H](O2)[C@H](C)C(=O)O[C@@H](C)C[C@@H]2CC[C@@H](O2)[C@@H](C)C(=O)O[C@H](C)C[C@H]2CC[C@H](O2)[C@H](C)C(=O)O[C@@H](C)C[C@@H]2CC[C@@H](O2)[C@@H](C)C(=O)O1,inactive
